“And” between values parts separate entries of the source, which are not always exact repeats. Equal entries are not always repeated. Out of some 74,000 compounds screened, about 1,100 (1.5%) were called active. About 5% were inconclusive and are not listed. This is one part of a sample in which actives are shown more often than they occur. Values without a mark were called inactive. Calls follow the shape of the dose curve; as a rule, active = well fitted inhibition curve with a large enough effect; inconclusive = small, poorly fitted or top-dose-only effect; inactive = no such curve, though single readings can be large or run the other way.
% is scaled to controls: 0 for no effect and ±100 for the full control effect; potency is read from the fitted curve at half-maximal effect.

Chain of Polyunsaturated fatty acid lipoxygenase ALOX15 (Homo sapiens) (P16050 whole entry, looked up): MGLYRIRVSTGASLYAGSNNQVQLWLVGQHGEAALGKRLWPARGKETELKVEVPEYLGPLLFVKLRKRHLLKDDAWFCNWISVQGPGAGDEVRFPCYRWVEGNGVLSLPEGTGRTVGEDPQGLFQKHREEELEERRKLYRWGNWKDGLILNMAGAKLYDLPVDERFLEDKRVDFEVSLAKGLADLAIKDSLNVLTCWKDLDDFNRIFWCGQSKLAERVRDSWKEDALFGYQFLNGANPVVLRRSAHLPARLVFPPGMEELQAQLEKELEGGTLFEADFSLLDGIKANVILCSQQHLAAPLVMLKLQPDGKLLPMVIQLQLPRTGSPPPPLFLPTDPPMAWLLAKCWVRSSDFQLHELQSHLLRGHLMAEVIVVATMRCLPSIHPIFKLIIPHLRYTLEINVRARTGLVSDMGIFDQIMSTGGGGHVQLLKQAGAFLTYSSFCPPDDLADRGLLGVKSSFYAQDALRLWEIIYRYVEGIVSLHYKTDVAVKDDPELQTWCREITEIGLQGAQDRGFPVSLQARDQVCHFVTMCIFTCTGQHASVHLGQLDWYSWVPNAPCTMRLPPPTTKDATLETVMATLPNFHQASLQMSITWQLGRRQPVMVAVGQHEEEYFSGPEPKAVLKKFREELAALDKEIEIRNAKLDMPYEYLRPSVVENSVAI

The assay addresses Polyunsaturated fatty acid lipoxygenase ALOX15 (Homo sapiens) (UniProt P16050). The experiment in a line: qHTS Assay for Inhibitors of 15-hLO (15-human lipoxygenase). Also: nearly all actives have a fitted effect of over 55% in size. The following applies: purified 15hLO-1, xylenol orange hydroperoxide absorbance; series mostly up to 57.1 µM; activity change, negative = inhibition: at the top concentration. From the text: Assay Overview: NIH Molecular Libraries Screening Centers Network [MLSCN] NIH Chemical Genomics Center [NCGC] MLSCN Grant: MH081283-01A1 PI Name: Holman, T.R., University of California, Santa Cruz Human lipoxygenase 15hLO-1 is a member of the closely related lipoxygenase family of enzymes which catalyze the site-specific oxidation of arachidonic acid to various hormone precursor molecules and as such is a candidate for drug development in a variety of disease areas, such as cancer and inflammation. Inhibition of 15hLO-1 activity was screened by utilizing arachidonic acid as a substrate. The extent of hydroperoxide product formation was measured by a secondary chromogenic reaction in which xylenol orange (XO, Sigma-Aldrich, cat. number 39,818-7) reacts with the ferric ions produced from the reaction between the hydroperoxide and ferrous ions. The Fe(III)-XO complex is characterized with red-shifted absorbance at 560 nm. A purified preparation of human 15hLO-1 was supplied by Professor Ted Holman, University of California, Santa Cruz.
Assay Protocol: Buffer: 25 mM Hepes pH 7.5, 0.01% Triton X-100. Reagents/Controls: Buffer in columns 3 and 4 as negative control (no enzyme). Substrate solution: 50 uM arachidonic acid (Sigma-Aldrich, St. Louis, MO) final concentration dispensed throughout the plate. Enzyme: 40 nM 15hLO-1 final concentration in columns 1, 2, 5-48. Column 1 is neutral (100% activity). Column 2 contained pin-transferred titration of NDGA (nordihidroguaiaretic acid, Sigma-Aldrich, N 5023, top concentration 10 mM in DMSO, then 1:2 dilution in duplicate). (Dilution factor: 23 nL into 4 uL.) Chromogenic detection reagent (divalent iron/xylenol orange, Fe-XO): 200 uM xylenol orange plus 300 uM ferrous ammonium sulfate prepared freshly in 50 mM sulfuric acid. Assay Steps: Three uL of enzyme were dispensed to 1536-well Greiner black clear bottom plates. Compounds and controls (23 nL) were transferred via Kalypsys PinTool. The plates were incubated for 15 min at room temperature, and then 1 uL of substrate solution was added to start the reaction. After room temperature incubation for 6 minutes, 4 uL of Fe-XO solution was added to each well followed by a short spin (1000 rpm, 15 sec) and the plates were then incubated for 30 min. The absorbance at 405 and 573 nm were measured using ViewLux (Perkin-Elmer) High-throughput CCD imager and absorbance protocol settings. The 573-to-405 absorbance ratio was used to compute reaction progress.
Take `CN1CCN(c2ccc(NC(=O)COc3ccc(Cl)cc3Cl)cc2)CC1`: the “activity change, negative = inhibition” value is -10.2%.

Turning to `CCOC(=O)CSC1=C(C#N)C(c2sccc2C)CC(=O)N1` (stereo not drawn), the “activity change, negative = inhibition” value is 1.77%.

With `CC(C)OC(=O)C(C#N)c1nc2ccccc2nc1N1CCN(Cc2ccccc2)CC1` (stereo not drawn), the “activity change, negative = inhibition” value is 8.6%.

With `Cc1c(NC(=O)C(C)OC(=O)c2cc3c4ccccc4n(C)c3s2)c(=O)n(-c2ccccc2)n1C` (stereo not drawn), the Potency is 31.6 µM (active).

Consider `CC(C)CN1CCc2nc(-c3ccccc3)c3c(c2C1)COC(C)C3` (stereo not drawn), for which the activity change, negative = inhibition is -12.9% [at 11.4 µM].

With `CO[C@H]1COC(=O)C/C=C\[C@H](C)COC(=O)[C@@H](OCc2ccccc2)/C=C\[C@@H]1C`, the “activity change, negative = inhibition” value is 5.89% [at 11.4 µM].

Regarding `OCCCNC(c1ccccc1)c1ccc(O)cc1` (stereo not drawn), the “activity change, negative = inhibition” value was -11%.

In the case of `Oc1c(Cl)cc(Cl)c(Cl)c1Cc1c(O)c(Cl)cc(Cl)c1Cl`, the Potency was 5.01 µM (active).

`CC(C)[C@@H](OCc1ccccc1)[C@H](C)/C=N\OC[C@@H](C)[C@H](OCc1ccccc1)C(C)C`: the activity change, negative = inhibition was -0.92% [at 11.4 µM].

Consider `CO[C@H]1COC(=O)[C@@H](C)NC(=O)C/C=C\[C@@H](C)[C@H](OC)COC(=O)C/C=C\[C@@H]1C`, for which the activity change, negative = inhibition was -1.15% [at 11.4 µM].

As to `O=C(CSc1nnc2scc(-c3ccc(F)cc3)n12)NCc1ccco1`, the “activity change, negative = inhibition” value is 3.22%.

For the compound `N#CC(C(=O)c1ccc(S(=O)(=O)N2CCCCCC2)cc1)c1nc2ccccc2[nH]1` (stereo not drawn), the “activity change, negative = inhibition” value is 7.16%.

In the case of `CCOC(=O)N/N=C1/C[C@@H](O)[C@@H](O)[C@@H]2[C@@H]3C(=O)N(CC)C(=O)[C@H]3CC[C@H]12`, the activity change, negative = inhibition is 0.206% [at 11.4 µM].

As for `CC(C)C1=CC2=CC[C@@H]3[C@](C)(CO)CCC[C@]3(C)C2CC1` (stereo partly drawn), the Potency was 1.58 µM (active).

As for `CCOC(=O)c1sc(=S)n2c1[nH]c(=O)c1ccc(C(=O)OC)cc12`, the Potency was 10 µM (active).

`Cc1nc2ccccc2c(=O)n1CCCn1ccnc1`: the activity change, negative = inhibition entry is “inactive”.

`Cc1ccnc(-n2sc3ccccc3c2=O)n1`: the Potency was 20 µM (active).

As for `O=C(NCc1ccccn1)c1ccc2nc(-c3ccco3)c(-c3ccco3)nc2c1`, the Potency is 3.16 µM (active).

Regarding `COCn1c(COc2ccccc2)nc2ccccc21`, the activity change, negative = inhibition was -9.11% [at 11.4 µM].

In the case of `O=C(c1ccco1)N1CCC2(CC1)CCN(c1ncccn1)CC2`, the “activity change, negative = inhibition” value was 9.21%.

As for `CO[C@H]1COC(=O)[C@@H](OCc2ccccc2)/C=C\[C@H](C)[C@@H](OC)COC(=O)[C@H](OCc2ccccc2)/C=C\[C@@H]1C`, the activity change, negative = inhibition is -2.96% [at 11.4 µM].

As for `CC(C)CO/N=C1/C[C@@H](O)[C@@H](O)[C@@H]2[C@@H]3C(=O)N(C[C@@H]4CCCO4)C(=O)[C@H]3CC[C@@H]12`, the activity change, negative = inhibition is 9.84% [at 11.4 µM].

Consider `CCn1c(SCC(=O)Nc2nc3ccc(OC)cc3s2)nnc1-c1ccoc1C`, for which the “activity change, negative = inhibition” value is -5.95%.

In the case of `Cc1cccc(-n2c(N)c(C(=O)N3CCN(C)CC3)sc2=S)c1`, the “activity change, negative = inhibition” value was -25.1%.

On to `CCCN(C/C=C\I)[C@@H]1CCc2cccc(O)c2C1`, for which the activity change, negative = inhibition is 1.31% [at 25.6 µM].

As for `C=C1C(=O)C23C(O)C1CCC2[C@]12COC3(O)C(O)C1C(C)(C)CC[C@H]2O` (stereo partly drawn), the “activity change, negative = inhibition” value is 0.681%.

For `CO/N=C\[C@@H](C)[C@H](OCc1ccccc1)C(C)C`, the activity change, negative = inhibition was 6.43% [at 11.4 µM].

Turning to `CCCCOCCCNC(=O)c1ccccc1OCC`, the activity change, negative = inhibition is 2.13% [at 11.4 µM].

`Cc1nnc(SCC(=O)N2CCc3ccccc32)n1-c1ccccc1`: the “activity change, negative = inhibition” value is 2.3%.

`Nc1nc2c(nc(Cl)n2C2OC(CO)C(O)C2O)c(=O)[nH]1` (stereo not drawn): the “activity change, negative = inhibition” value was 0.329%.

For `COC(=O)C(C(=O)OC)[C@@H]1CCCC(=O)C1`, the activity change, negative = inhibition is 14.4% [at 11.4 µM].

`CC(C)=CCC/C(C)=C/CO/N=C1/C[C@@H](O)[C@@H](O)[C@@H]2[C@@H]3C(=O)N(C(C)(C)C)C(=O)[C@H]3CC[C@H]12`: the activity change, negative = inhibition is -9.71% [at 11.4 µM].

As to `Cc1ccc(S(=O)(=O)C(C#N)c2nc3ccccc3nc2N2CCCC2)cc1C` (stereo not drawn), the Potency is 12.6 µM (active).

Turning to `COCCCNC(=O)CSc1nc2ccc(N3CCOCC3)cc2c(=O)n1CCc1ccccc1`, the “activity change, negative = inhibition” value is -12%.

For `Cc1cccn2c(=O)c3cc(C(=O)NCc4ccccn4)n(C)c3nc12`, the “activity change, negative = inhibition” value was 15.7%.

As for `CC1=C(/C=C/C(C)=C/C=C/C(C)=C/C=C/C=C(C)/C=C/C=C(C)/C=C/C2=C(C)CCCC2(C)C)C(C)(C)CCC1`, the “activity change, negative = inhibition” value is 12.1%.

On to `Cc1csc(-c2nc3ccccc3n2C)n1`, for which the “activity change, negative = inhibition” value is -12.9% [at 25.6 µM].

Turning to `COc1cccc([C@H](O)Cn2cc(-c3ccc(CON=C(C)C)cc3)nn2)c1`, the activity change, negative = inhibition was 15.5% [at 11.4 µM].

Take `COC(=O)CC1C(C)(C)C(OC(C)=O)C2CC3=C4CC(=O)OC(c5ccoc5)[C@]4(C)CCC3[C@@]1(C)C2=O` (stereo partly drawn): the “activity change, negative = inhibition” value was 6.69%.

Consider `CCOC(=O)c1cccc(NC(=O)CCn2nnc3ccccc32)c1`, for which the “activity change, negative = inhibition” value was -10.8%.

In the case of `Cc1cc(C(=O)O)ccc1[N+](=O)[O-]`, the “activity change, negative = inhibition” value was -12.9%.

Take `CCOc1ccc2[nH]c(=O)c(CN(Cc3nnnn3Cc3ccccc3)CC3CCCO3)cc2c1` (stereo not drawn): the “activity change, negative = inhibition” value is 7.24%.

Regarding `CC(=O)OCC1OC(C#CCCCc2ccccc2)C=CC1OC(C)=O` (stereo not drawn), the activity change, negative = inhibition is -1.12% [at 11.4 µM] and 1.25% [at 11.4 µM].

The values above are taken from PubChem BioAssay AID887 (National Center for Advancing Translational Sciences (NCATS), 2007).
